Values joined by “and” are separate entries in the source; they are usually repeats but may differ in a detail not shown here. Equal values may be shown once. Where a name gives a salt, the structure may show the parent alone.
How the values were obtained:
Assay in all cases: cell viability relative to vehicle control; higher = less cytotoxic
Settings in all cases: 10 µM
K562 = test system: K562
Method in brief: (§1)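 Screening covered the Selleck bioactive, kinase and epigenetic probe libraries, less identity-inconsistent compounds, on CRISPR-edited mutant clones and isogenic wild-type clones of four leukaemia lines. Cells, at 2000 per well in 50 µL medium, received a single 10 µM acoustically dispensed dose. After 48 h the supernatant was removed and CellTiter-Glo luminescence was read. Viability was analysed in Genedata Screener as percent of the on-plate vehicle control.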

MARIMO = test system: MARIMO
Method in brief: as §1

MOLM14 = test system: MOLM14
Method in brief: as §1

OCI-AML2 = test system: OCI-AML2
Method in brief: as §1

Row | SMILES | cell viability (K562; SRSF2 genotype: SRSF2 P95H/wt) | cell viability (K562; SRSF2 genotype: SRSF2 wt/wt) [%] | cell viability (MARIMO; SRSF2 genotype: SRSF2 P95H/wt) [%] | cell viability (MARIMO; SRSF2 genotype: SRSF2 wt/wt) [%] | cell viability (MOLM14; SRSF2 genotype: SRSF2 P95H/wt) [%] | cell viability (MOLM14; SRSF2 genotype: SRSF2 wt/wt) [%] | cell viability (OCI-AML2; SRSF2 genotype: P95H/wt) [%] | cell viability (OCI-AML2; SRSF2 genotype: wt/wt) [%]
1 | CN/C(=N\CCSCc1nc[nH]c1C)NC#N [Cimetidine (Tagamet)] | 102% and 100% | 98.8 | 102 | 106 | 101 | 102 | 105 | 104
2 | CN1CCN(Cc2ccc(NC(=O)Nc3ccc(Oc4ccnc(N)n4)cc3)cc2C(F)(F)F)CC1 | 31.7% and 37.7% | 22.2 | 6.8 | 2.68 | 1.79 | 0.67 | 1.64 | 10.3
3 | CN1CCC(=C2c3ccccc3CCc3cccnc32)CC1 [Azatadine dimaleate] | 100% and 108% | 94.1 | 92.2 | 102 | 91.9 | 100 | 88 | 99
4 | Cc1nn(C)c(COc2ccc(N3CCN(S(=O)(=O)N(C)C)CC3)cc2)c1-c1cccc2c(CCCOc3cccc4ccccc34)c(C(=O)O)n(CCN3CCOCC3)c12 | 93.7% and 106% | 99.8 | 101 | 107 | 98.3 | 101 | 103 | 103
5 | CC[C@H]1OC(=O)C[C@@H](O)[C@H](C)[C@@H](O[C@@H]2O[C@H](C)[C@@H](O[C@H]3C[C@@](C)(O)[C@@H](O)[C@H](C)O3)[C@H](N(C)C)[C@H]2O)[C@@H](CC=O)C[C@@H](C)C(=O)/C=C/C(C)=C/[C@@H]1CO[C@@H]1O[C@H](C)[C@@H](O)[C@@H](OC)[C@H]1OC [Tylosin] | 99.6% and 98.3% | 102 | 106 | 109 | 101 | 105 | 105 | 112
6 | O=S(=O)(Cl)c1ccc(-c2ccccc2)cc1 [Biphenyl-4-sulfonyl chloride] | 109% and 104% | 107 | 99 | 100 | 108 | 105 | 105 | 113
7 | O=c1cc(-c2ccc(O[C@@H]3O[C@H](CO)[C@@H](O)[C@H](O)[C@H]3O)cc2)oc2cc(O)c([C@@H]3O[C@H](CO)[C@@H](O)[C@H](O)[C@H]3O[C@@H]3OC[C@H](O)[C@H](O)[C@H]3O)c(O)c12 [Vaccarin] | 97.3% and 93.7% | 94.2 | 99.2 | 96.3 | 92.3 | 100 | 91.1 | 96
8 | O=C(O)c1ccc(O)c2ncccc12 | 99.2% and 102% | 97.3 | 107 | 108 | 98.9 | 102 | 108 | 102
9 | Nc1ncnc2c1ncn2[C@@H]1O[C@H](CO)[C@@H](O)[C@H]1O [Adenosine (Adenocard)] | 113% and 107% | 108 | 104 | 98.5 | 104 | 114 | 102 | 106
10 | NC(=O)Nc1cc(-c2cccc(F)c2)sc1C(=O)N[C@H]1CCCNC1 | 3.91% and 4.76% | 6.23 | 13.3 | 13.4 | 1.02 | 0.84 | 2.47 | 8.51
11 | CC(C)n1c([C@H](C)Nc2ncnc(N)c2C#N)cc2cccc(-c3ccc(=O)n(C)c3)c2c1=O | 71.2% and 78.7% | 68.5 | 46.7 | 34 | 20.9 | 22.6 | 5.13 | 19.1
12 | CN(C)C1CCN(C(=O)c2ccc(NC(=O)Nc3ccc(-c4nc(N5CCOCC5)nc(N5CCOCC5)n4)cc3)cc2)CC1 | 34.1% and 32.1% | 26.6 | 43.2 | 34.9 | 22.1 | 21.3 | 10.5 | 16.2
13 | C[C@@H]1O[C@@H](OC[C@H]2O[C@@H](Oc3c(-c4ccc(OCCO)c(OCCO)c4)oc4cc(OCCO)cc(O)c4c3=O)[C@H](O)[C@@H](O)[C@@H]2O)[C@H](O)[C@H](O)[C@H]1O [Troxerutin] | 105% and 90.9% | 86.2 | 78.9 | 92.2 | 86.3 | 91.9 | 91.5 | 88
14 | CN(C)CC[C@H](CSc1ccccc1)Nc1ccc(S(=O)(=O)NC(=O)c2ccc(N3CCN(Cc4ccccc4-c4ccc(Cl)cc4)CC3)cc2)cc1[N+](=O)[O-] | 49.5% and 28.1% | 72.7 | 0.46 | 1.66 | 0.15 | 2 | 0.19 | 3.31
15 | Cc1cc(NS(=O)(=O)c2ccc(N)cc2)no1 [Sulfamethoxazole] | 94.6% and 85.2% | 92.6 | 89.7 | 95.6 | 99.8 | 91.1 | 85.2 | 95.5
16 | COc1ccc(-c2oc3cc(O)cc(O)c3c(=O)c2O)cc1 [kaempferide] | 108% and 104% | 103 | 105 | 119 | 74.6 | 98.2 | 80.7 | 82.7
17 | CN(C)Cc1cccc(N=C(c2ccccc2)c2c(O)[nH]c3cc(C(N)=O)ccc23)c1 | 80.6% and 81.5% | 78.9 | 72.2 | 83.8 | 11 | 15.9 | 23.9 | 31.1
18 | Cc1onc(-c2c(Cl)cccc2Cl)c1C(=O)N[C@@H]1C(=O)N2[C@@H]1SC(C)(C)[C@@H]2C(=O)O [Dicloxacillin Sodium] | 99.5% and 95% | 101 | 101 | 103 | 98.7 | 98.3 | 93 | 109
19 | C[C@@H]1COCCN1c1cc(C2(S(C)(=O)=O)CC2)nc(-c2cccc3[nH]ccc23)n1 | 8.63% and 11.6% | 8.6 | 20.2 | 18 | 22.2 | 7.72 | 16.2 | 18.7
20 | Nc1nc(=O)n([C@@H]2CS[C@H](CO)O2)cc1F [Emtricitabine] | 106% and 105% | 104 | 103 | 106 | 104 | 107 | 102 | 108

Row | SMILES | cell viability (K562; SRSF2 genotype: SRSF2 P95H/wt) | cell viability (K562; SRSF2 genotype: SRSF2 wt/wt) [%] | cell viability (MARIMO; SRSF2 genotype: SRSF2 P95H/wt) [%] | cell viability (MARIMO; SRSF2 genotype: SRSF2 wt/wt) [%] | cell viability (MOLM14; SRSF2 genotype: SRSF2 P95H/wt) [%] | cell viability (MOLM14; SRSF2 genotype: SRSF2 wt/wt) [%] | cell viability (OCI-AML2; SRSF2 genotype: P95H/wt) [%] | cell viability (OCI-AML2; SRSF2 genotype: wt/wt) [%]
21 | CC[C@]1(O)C[C@H]2CN(CCc3c([nH]c4ccccc34)[C@@](C(=O)OC)(c3cc4c(cc3OC)N(C=O)[C@H]3[C@@](O)(C(=O)OC)[C@H](OC(C)=O)[C@]5(CC)C=CCN6CC[C@]43[C@@H]65)C2)C1 [Vincristine Sulfate] | 13.6% and 37% | 35.8 | 6.92 | 9.68 | 0.94 | 1.22 | 5.06 | 9.32
22 | CCN(CC)c1ccc(C=NNC(=O)c2ccc(O)cc2)cc1 | 46.8% and 47.9% | 51.9 | 53.8 | 52.2 | 56.2 | 49.9 | 70.1 | 69.3
23 | Cc1nc2cc(F)c(F)cc2n1-c1cncc(Nc2ccc(C(F)(F)F)cc2)n1 | 10.5% and 26.5% | 28 | 8.44 | 6.32 | 11.7 | 2.75 | 6.57 | 9.7
24 | Cc1cc(-c2ncc(CC(=O)Nc3ccc(-c4cnccn4)cn3)cc2C)ccn1 | 73.5% and 84.3% | 81.2 | 81.6 | 70 | 48.8 | 51.1 | 54.8 | 63.5
25 | C[C@]12C[C@@H](O)[C@@H]3C[C@@]1(O[C@@H]1O[C@H](CO)[C@@H](O)[C@H](O)[C@H]1O)[C@@]3(COC(=O)c1ccccc1)C(=O)O2 [Albiflorin] | 103% and 108% | 107 | 96.9 | 94.5 | 104 | 98.4 | 98.3 | 92.9
26 | CCOC(=O)c1cccc(N)c1 [Ethyl 3-Aminobenzoate methanesulfonate] | 96.7% and 92.4% | 85.1 | 87.2 | 96.5 | 88.7 | 96.5 | 94.2 | 90.7
27 | NC1(c2ccc(-c3nc4ccn5c(=O)[nH]nc5c4cc3-c3ccccc3)cc2)CCC1 [MK-2206 dihydrochloride] | 38.7% and 32.2% | 48.4 | 51.4 | 53.3 | 14.7 | 22.9 | 5.42 | 27.8
28 | COc1ccc2[nH]cc(/C=C3\C(=O)Nc4ccc(NC(=O)CCN5CCCCC5)cc43)c2c1 | 7.59% and 11% | 8.26 | 37.9 | 33.6 | 0.75 | 0.77 | 0.4 | 0.72
29 | OC[C@H]1O[C@@H](c2ccc(F)c(Cc3cc4ccccc4s3)c2)[C@H](O)[C@@H](O)[C@@H]1O [Ipragliflozin (ASP1941)] | 96.6% and 98.5% | 102 | 95.6 | 95.8 | 101 | 99.4 | 99.1 | 95.1
30 | CN1CCC(NC(=O)c2cc(-c3c(O)cc(O)cc3Oc3ccc([N+](=O)[O-])cc3)on2)CC1 | 17.4% and 26.5% | 23.6 | 29.8 | 23.9 | 1.68 | 1.87 | 17.5 | 19.7
31 | CCOC(=O)C1=C(C)NC(=S)NC1c1cccc(O)c1 (stereo not given) [Monastrol] | 106% and 97.8% | 103 | 103 | 99.4 | 105 | 103 | 101 | 102
32 | Cc1nn(C)c2nc(NNC(=O)Nc3cc(Cl)nc(Cl)c3)cc(C(C)C)c12 | 70.7% and 79.6% | 70 | 82.1 | 61.8 | 83 | 83.8 | 50.5 | 55.4
33 | OCCc1c[nH]c2ccccc12 [Tryptophol] | 102% and 92.7% | 94.7 | 100 | 110 | 97.8 | 99.4 | 90.5 | 111
34 | C[C@]12C=CC(=O)C=C1CC[C@@H]1[C@@H]2C(=O)C[C@@]2(C)[C@H]1CC[C@]2(O)C(=O)CO [Prednisone (Adasone)] | 102% and 107% | 95.5 | 104 | 101 | 108 | 107 | 106 | 110
35 | Cc1[nH]c(=O)c(C#N)cc1-c1ccncc1 [Milrinone (Primacor)] | 102% and 97.3% | 94.1 | 96.1 | 93.1 | 98.8 | 99.1 | 101 | 96
36 | C=C[C@](C)(O)CC[C@@H]1[C@@]2(C)CCCC(C)(C)[C@@H]2CC[C@@]1(C)O [Sclareol] | 93.2% and 93.5% | 95.6 | 94.5 | 94.3 | 106 | 103 | 89.2 | 85.1
37 | CCC[C@H](NC(=O)[C@@H]1[C@H]2CCC[C@H]2CN1C(=O)[C@@H](NC(=O)[C@@H](NC(=O)c1cnccn1)C1CCCCC1)C(C)(C)C)C(=O)C(=O)NC1CC1 [Telaprevir (VX-950)] | 87.5% and 92% | 80.2 | 68.6 | 86.1 | 89.5 | 99.2 | 85.9 | 98.7
38 | Cc1[nH]c(/C=C2\C(=O)Nc3ccc(F)cc32)c(C)c1C(=O)NCCN1CCCC1 [Toceranib phosphate] | 97.4% and 103% | 94.5 | 64 | 53.4 | 5.66 | 7.09 | 11.6 | 19.6
39 | Cc1nc(NC(=O)N2CCC[C@H]2C(N)=O)sc1-c1ccnc(C(C)(C)C(F)(F)F)c1 [Alpelisib (BYL719)] | 93.3% and 102% | 90.4 | 55.6 | 52.6 | 52.6 | 65.1 | 32.2 | 41
40 | CC(C)(c1ccc(OCC(O)CO)cc1)c1ccc(OCC(O)CCl)cc1 (stereo not given) | 82.3% and 81.7% | 85.8 | 83.5 | 104 | 86 | 90.9 | 84.8 | 86.5

Source: the supplement of paper PMC10981050
